# Assay outcomes from PubChem BioAssay.
# This is a sample that favours compounds with a hit; in the whole collection about 0.99% have one here.
# NS1 function inh = influenza NS1 inhibition; Potency, µM (series often up to 46.1 µM), for the others: at the highest dose activity, positive = more growth; 0.4% of 270,000 active; AID 2326; calls by dose curve; note: potency is the fitted concentration of half-maximal effect; actives are rising curves; nearly all actives have a fitted effect of over 50% in size
#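 Growth recovery, yeast-based: influenza A NS1 expressed in S. cerevisiae causes slow growth, and suppressors are detected by OD600. The parent strain without NS1 is used as positive control.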
# SARS PLpro yeast = blocks SARS-CoV papain-like protease in a yeast assay; S. cerevisiae expressing SARS-CoV PLpro, growth rescue; Potency, µM (highest dose often 32.9 µM), inactives show top-dose activity, positive = growth rescue, actives largely listed as activators; 0.19% of 330,000 active; calls by dose curve; note: potency is the fitted concentration of half-maximal effect; 0% is about no effect; nearly all actives have a fitted effect of over 55% in size
# AmpC no deterg = blocks E. coli AmpC beta-lactamase in detergent-free assay. P00811. AmpC nitrocefin hydrolysis, absorbance 480 nm, 0.0001% Triton. Potency, µM (top dose mostly 57.1 µM), for the others: at the highest dose activity change, negative = inhibition, usual class: inhibitors. 0.52% of 330,000 active. AID 485341;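 note: potency is the fitted concentration of half-maximal effect; plate controls were no compound for no effect and no enzyme for full effect; nearly all actives have a fitted effect of over 20% in size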
# Target sequence (P00811 whole entry, looked up): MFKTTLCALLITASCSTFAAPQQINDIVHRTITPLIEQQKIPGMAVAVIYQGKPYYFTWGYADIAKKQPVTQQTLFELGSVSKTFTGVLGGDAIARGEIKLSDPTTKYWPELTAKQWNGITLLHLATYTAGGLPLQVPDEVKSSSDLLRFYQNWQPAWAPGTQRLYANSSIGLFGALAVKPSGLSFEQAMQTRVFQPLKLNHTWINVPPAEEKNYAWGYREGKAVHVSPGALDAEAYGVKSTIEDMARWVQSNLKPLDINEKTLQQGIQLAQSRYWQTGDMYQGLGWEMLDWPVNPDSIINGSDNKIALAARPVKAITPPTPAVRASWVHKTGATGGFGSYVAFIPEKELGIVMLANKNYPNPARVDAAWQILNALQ
#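 AmpC (5.3 nM in the dispensed reagent) in 20 mM phosphate pH 7.0 with 0.01% (detergent screen) or 0.0001% Triton X-100 was preincubated with compounds for 15 min at room temperature. Nitrocefin was then added from an 800 uM solution, and hydrolysis was followed at 480 nm.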
# AMA1-RON2 inh = disrupts binding of P. falciparum AMA1 to RON2. AlphaScreen AMA1-biotinylated RON2 peptide binding. 0.2% of 360,000 active. AID 720542. Potency, µM (series often up to 58.2 µM), for inactives: top-dose activity change, negative = inhibition, most hits filed as inhibitors;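 note: potency is the fitted concentration of half-maximal effect; 0% = vehicle wells and -100% = peptide control; nearly all actives have a fitted effect of over 45% in size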
#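 AMA1 (3D7) with his tag at 25 nM final met compounds first, then biotinylated RON2 peptide at 25 nM; detection used donor plus acceptor beads, 10 µg/mL apiece, read by AlphaScreen after 30 min at room temperature.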
# AmpC detergent = AmpC beta-lactamase inhibition with detergent present. AmpC hydrolysis of nitrocefin, absorbance 480 nm, 0.01% Triton. 0.041% of 370,000 active. Potency, µM (highest dose often 114 µM), for the others: top-dose activity change, negative = inhibition, usual class: inhibitors. P00811. AID 485294;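 note: potency is the fitted concentration of half-maximal effect; 0% = no-compound wells and -100% = no-enzyme wells; nearly all actives have a fitted effect of over 25% in size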
#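 AmpC (5.3 nM in the dispensed reagent) in 20 mM phosphate pH 7.0 with 0.01% (detergent screen) or 0.0001% Triton X-100 was preincubated with compounds for 15 min at room temperature. Nitrocefin was then added from an 800 uM solution, and hydrolysis was followed at 480 nm.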
# Flu NS1 inh = validation of influenza NS1 protein function inhibitors. AID 492980. 1,400 tested, under 10 active. influenza NS1 function cell assay, 15-point titration. shares compounds with NS1 function inh. activity change, negative = inhibition, % at 32.9 µM; calls by dose curve; note: 0% is about no effect
# * hit, by the source's call; ? = inconclusive; · = no result given; ! = not active in a repeat; [ ] = dose if it differs, or a comment. Unless noted, calls come from the whole dose curve; as a rule, active = well fitted curve in the direction sought with a large enough effect; inconclusive = small, poorly fitted or top-dose-only effect, or another doubt; inactive = no such curve, though single readings can be large; an effect the other way counts as inactive or inconclusive.
SMILES,NS1 function inh,SARS PLpro yeast,AmpC no deterg,AMA1-RON2 inh,AmpC detergent,Flu NS1 inh
CC(N=Cc1c(O)[nH]c(=O)[nH]c1=O)c1ccccc1 (stereo not given),10µM*,-7%,3%,-14%,0%,0
C[C@@H](C(=O)Nc1ccc2ccccc2c1)[C@H]1C[C@]1(C)[C@H](NS(=O)(=O)c1ccccc1)c1ccccc1,11µM*,-15%,-27%,-4%,?,6
CN(Cc1ccccc1)c1nnc(NC(=O)Nc2cccc(Br)c2)s1,·,·,·,·,-5%,·
Cc1cccc(NC(=O)c2cc(NC(=O)c3ccco3)ccc2N2CCCCC2)c1,2%,-3%,-29%,0%,-9%,·
COCCNc1ccc(-c2nc(-c3ccncc3)no2)cc1[N+](=O)[O-],·,·,·,·,20%,·
O=C(Nc1nnc(C2CC2)s1)C1Cc2ccccc2CN1C(=O)c1ccco1 (stereo not given),·,1%,-31%[11.4 µM],2%,-1%,·
CC(C)CCNC(=O)NC(=O)CSc1nnc2ccccn12,4.5µM*,11%,9%,0%,-10%,2
Cc1c(NC=C(C#N)C#N)c(=O)n(-c2ccccc2)n1C,-4%,1%,-18%,2%,2%,·
CCOc1ccc(NC(=O)CCS(=O)(=O)c2ccc3c(c2)CCCN3C(C)=O)cc1,11µM*,15%,22%,-16%,0%,11
CCOc1ccc(N2CC(NS(=O)(=O)c3cccs3)CC2=O)cc1 (stereo not given),·,3%,-15%,0%,?,·
CCS(=O)(=O)Nc1cccc(C2=NN(S(=O)(=O)c3ccccc3)C(c3cccs3)C2)c1 (stereo not given),10µM*,5%,-12%,-10%,6%,17
COc1cc2nc(N3CCN(C(=O)C4COc5ccccc5O4)CC3)nc(N)c2cc1OC (stereo not given),35µM*!,-4%,129%,-19%,-5%,-33
Cc1ccc(C(=O)N2CCc3cc(CNS(=O)(=O)c4cccs4)ccc32)cc1,·,·,·,·,5%,·
C/C(CC(=O)N(C(C)C)C(C)C)=N\NC(=O)COc1ccc(Br)cc1Br,11µM*,-2%,45%,122%,-12%,?
CCC(C)c1c(O)nc(SCC(=O)c2ccccc2)[nH]c1=O (stereo not given),4.5µM*,-14%,-39%,19%,-17%,2
CCOc1cc(/C=C2\C(=O)NC(=O)N(CCc3ccc(F)cc3)C2=O)ccc1O,0.35µM*,0%,-41%,-6%,1%,30
CCCCCC(=O)NNC(=S)NC(=O)c1ccccc1[N+](=O)[O-],2%,0%,23%,103%,-9%,·
COCCn1c(C)cc(/C=C2/NC(=O)N(c3ccc(Cl)cc3)C2=O)c1C,?,19%,-6%,11%,0%,8
CCOc1ccc(C(=O)Cn2c(=O)n3nc(CCn4nc(C)cc4C)nc3c3cc(OC)c(OC)cc32)cc1,·,·,·,·,-8%,·
Cc1cccc(NC(=O)c2sc3nc(N4CCOCC4)c4c(c3c2N)CC(C)(C)OC4)c1,·,·,·,·,21%,·
CN(C)S(=O)(=O)c1ccc2oc(SCC(=O)NCC(F)(F)F)nc2c1,10µM*,?,-18%,5%,3%,3
COc1cccc(/C=N/NC(=O)c2nc(-c3ccccc3)cc(-c3ccccc3)n2)c1,?,6%,-33%,-2%,5%,-26
Cc1cccc(-c2nc(SCC(=O)NCc3ccco3)c3c(=O)n(C)c(=O)n(C)c3n2)c1,·,·,·,·,12%,·
COc1cc(/C=C/C(=O)Nc2nnc(CC(C)C)s2)cc(OC)c1OC,?,7%,5%,-5%,-8%,-4
Nc1ccccc1OCCOCCOc1ccccc1N,5µM*,-7%,1%,0%,-7%,-1
SMILES,NS1 function inh,SARS PLpro yeast,AmpC no deterg,AMA1-RON2 inh,AmpC detergent,Flu NS1 inh
O=C(Cn1c2c(sc1=O)C1c3ccccc3OCC1CS2)Nc1ccc(Cl)c(Cl)c1 (stereo not given),20µM*,4%,-35%,26%,?,-5
FC(F)(F)c1ccc(Cl)c(-n2c(-c3ccco3)n[nH]c2=S)c1,-1%,-2%,-15%,77%,0%,·
Cc1ccc(C(C)C)c(OCc2ccc(C(=O)N/N=C/c3ccc(O)c(O)c3)cc2)c1,13µM*,-3%,-19%,20%,17%,14
COc1cc(C(=O)NC(=S)Nc2ccc(N3CCCC3)cc2)cc(OC)c1OC,13µM*,5%,5%,-15%,?,3
CCC(=O)N1c2ccccc2CC1C(=O)NCCc1ccc(OC)cc1OC (stereo not given),·,·,·,·,15%,·
Cc1ccc(C)c(CN2C(=O)c3ccccc3Sc3ccc(C(=O)NC4CCCC4)cc32)c1,·,·,·,·,9%,·
Cn1c(SCC(=O)NNC(=S)Nc2ccccc2)nnc1-c1ccncc1,3.2µM*,0%,-11%,·,8%,0
COc1cc([N+](=O)[O-])cc(/C=N/NC(=O)Cn2cncn2)c1O,0%,0%,-5%,-14%,0%,·
Nc1c(C(=O)NCc2ccco2)sc2nc(N3CCOCC3)c3c(c12)CCCC3,25µM*,0%,67%,-8%,-7%,0
O=C(OCCN=C1NS(=O)(=O)c2ccccc21)c1cccnc1,?,10%,-14%,12%,6%,-4
Cc1ccc(Nc2c3c(nc4nncn24)CCC3)cc1C,·,·,·,·,-3%,·
O=C(O)c1cc(Cl)c2c(c1)[C@@H]1C=CC[C@@H]1[C@H](c1ccc(S(=O)(=O)N3CCOCC3)cc1)N2,14µM*,27%,-31%,-18%,1%,30
CC(C)NC(=O)C1CCCN(S(=O)(=O)c2cccs2)C1 (stereo not given),2.2µM*,8%,-5%,6%,2%,-2
CCOC(=O)c1ccc(NC(=O)C2CCCN(c3ccc(Sc4ccc(C)cc4)nn3)C2)cc1 (stereo not given),·,·,·,·,-6%,·
Clc1cccc(-n2ncc3c(NCCCn4ccnc4)ncnc32)c1,·,·,·,·,4%,·
CCOC(=O)C1=C(C)N=C2SC(C)C(=O)N2C1c1ccc(C(=O)OC)cc1 (stereo not given),7.9µM*,0%,5%,-30%,-2%,-1
O=C(NC(=S)Nc1ccc(S(=O)(=O)NC2CCCCC2)cc1)c1cccs1,14%,?,-21%,68%,10%,·
Cc1cc2cc(CN3C(=O)c4ccccc4C3=O)ccc2n1C,?,9%,-31%,-20%,-14%,-15
